Experimental data from PubChem BioAssay.

What was measured:
[1] = molecular target: Tumor necrosis factor receptor superfamily member 10B (Homo sapiens) (UniProt O14763); assay: viability loss of caspase-8 NB7 cells with TRAIL – with/without TRAIL, luminescence panel, confirmation (AID 651596); details: NB7 neuroblastoma + caspase-8, TRAIL sensitization, NB7 Caspase-8, with TRAIL, mean of runs, at 10 µM, stronger effect = higher value
[2] = as above; details: NB7 neuroblastoma + caspase-8, without TRAIL, NB7 Caspase-8, without TRAIL, mean of runs, at 10 µM

Chain of Tumor necrosis factor receptor superfamily member 10B (Homo sapiens) (O14763 whole entry, looked up): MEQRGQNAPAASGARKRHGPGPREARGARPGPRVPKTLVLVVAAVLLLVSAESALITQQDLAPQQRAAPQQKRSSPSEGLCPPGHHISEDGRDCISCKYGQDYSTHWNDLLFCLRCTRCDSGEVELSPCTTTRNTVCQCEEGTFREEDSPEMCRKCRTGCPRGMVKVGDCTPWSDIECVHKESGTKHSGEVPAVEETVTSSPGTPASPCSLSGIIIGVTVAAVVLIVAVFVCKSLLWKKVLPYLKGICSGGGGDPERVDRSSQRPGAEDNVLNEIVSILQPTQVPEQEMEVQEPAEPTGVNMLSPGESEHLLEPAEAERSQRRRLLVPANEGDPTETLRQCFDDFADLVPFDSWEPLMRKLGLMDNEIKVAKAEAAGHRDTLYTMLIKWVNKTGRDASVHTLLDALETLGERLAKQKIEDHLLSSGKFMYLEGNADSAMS

Row | SMILES | activity [1] [%] | activity [2] [%]
1 | CCCCCCCCC(c1nc2ccccc2[nH]1)N1CCN=C1c1cc2ccccc2[nH]1 (stereo unspecified) | 54.9 | 84.8
2 | COc1ccc(OC)c(NC(=O)c2nc(S(=O)(=O)Cc3ccccc3)ncc2Cl)c1 | 97 | 98.9
3 | O=C(Nc1ccc2ccccc2c1)c1ccc(Cl)cc1Cl | 63.9 | 60.5
4 | Cc1cc2[nH]c3c4ccccc4nc(C)c3c2cc1C | 99.5 | 99.8
5 | c1ccc(/N=C2\N=C(Nc3ccccn3)c3ccccc32)nc1 | 40 | 48.8
6 | CCCNC(=O)c1oc2ccc3c(c2c1C)C(=O)CC(C)(C)O3 | 66.1 | 68.4
7 | CCCCCN=Cc1c(C)[nH]n(-c2nc3ccccc3s2)c1=O | 95.5 | 95.9
8 | O=c1[nH]c(/C=C/c2ccccc2Cl)nc2ccccc12 | 75.5 | 65.7
9 | Cn1c2ccccc2c(=O)c2ccc(C#CC3(O)CCCCC3)cc21 | 91.3 | 83.4
10 | CC(=O)c1cccc(NC(=O)CSc2ccc(-c3ccc4c(c3)OCO4)nn2)c1 | 52.1 | 50
11 | Cc1nnc(NC(=O)c2ccc(S(=O)(=O)C(F)F)cc2)s1 | 43.1 | 42.9
12 | COc1ccc(-n2nc3cc(C)c(NC(C)=O)cc3n2)cc1 | 71.8 | 75.7
13 | Cc1cc2nc(N3C(=O)CNC3=S)sc2cc1C | 67.8 | 64.7
14 | O=C(CCl)N1CCN(S(=O)(=O)c2ccc3ccccc3c2)CC1 | 94.9 | 64.7
15 | CC(=O)c1ccc(NC(=O)Nc2ccccc2)cc1 | 65.2 | 68.3
16 | COc1ccc(-c2nnc(NC(=O)c3ccco3)s2)cc1 | 55.4 | 60.6
17 | CCOc1ccc(-c2nc(-c3cccnc3)no2)cc1 | 53.3 | 51.5
18 | Cn1c(=O)[nH]c(=O)c2c1nc([N+](=O)[O-])n2Cc1ccccc1 | 60.5 | 96.2
19 | C=C(C)c1cc2c(ccc3ccc(=O)oc32)o1 | 92.6 | 91
20 | O=C(Nc1cc2ccccc2oc1=O)c1ccccc1 | 54.1 | 52
21 | O=C(CCl)N(c1ccccc1)c1ccccc1 | 99.2 | 99
22 | C=CCOn1c(C)c(C(C)=O)c2c3no[n+]([O-])c3ccc21 | 53.5 | 64.2
23 | Cc1ccc(C(=O)Nc2ncc3c(Cl)cccc3n2)cc1 | 91.5 | 89
24 | Cc1ccnc(NC(=O)c2ccc(Br)s2)c1 | 52.3 | 53
25 | COc1ccccc1-c1cc2nc(-c3ccccc3)cc(N3CCN(C(=O)c4ccco4)CC3)n2n1 | 81.9 | 66

Row | SMILES | activity [1] [%] | activity [2] [%]
26 | CCc1cc2c(=O)c(-c3cnn(-c4ccccc4)c3)c(C)oc2cc1OCC(=O)Nc1ccc(F)c(F)c1 | 37.2 | 26.4
27 | CC1=C(C(=O)Nc2ccccc2)C(c2ccc(C)cc2)N=C(Nc2nc3ccccc3o2)N1 (stereo unspecified) | 41 | 76
28 | COc1ccc(C(=O)Nc2ccccc2C(=O)N/N=C/c2cccc3ccccc23)cc1 | 98.8 | 95.8
29 | O=C(Nc1ccc(NC(=O)C2CC2)cc1)c1ccco1 | 44 | 39.1
30 | NC(=S)NN=C1c2ccccc2-c2c(F)c(F)c(F)c(F)c21 | 72.1 | 71.4
31 | CC1C(=O)NN=C1C(=O)N/N=C\C(Br)=C\c1ccccc1 (stereo unspecified) | 80.2 | 73.8
32 | CCOC(=O)c1c(C)oc2c(F)c(F)c(F)c(F)c2c1=O | 99.2 | 99.2
33 | Cc1cc(C)c2sc(N(CCCN(C)C)C(=O)c3ccc(S(=O)(=O)N4CCc5ccccc5C4)cc3)nc2c1 | 93.1 | 93.8
34 | O=C(Nc1nc(-c2ccccn2)cs1)C12CC3CC(CC(O)(C3)C1)C2 | 66.8 | 78.4
35 | C#CCSc1nnc(-c2sc(-c3ccccc3)nc2C)n1C | 84.7 | 90
36 | COc1cccc(/C=C2\Oc3ccc(O)cc3C2=O)c1O | 66.8 | 56.4
37 | C/C(=N\NC(=O)c1ccn(C)n1)c1cccc(NC(=O)c2ccc(C)s2)c1 | 48.5 | 45.5
38 | CCOc1ccccc1NC(=O)c1nc(S(=O)(=O)Cc2cccc(C)c2)ncc1Cl | 84.6 | 97.2
39 | COc1ccc(C(=O)Nn2c(SCC(=O)N3CCC(C)CC3)nc3ccccc3c2=O)cc1 | 68.2 | 67.2
40 | CC(C)c1nnc(NC(=O)c2c(O)c3cccc4c3n(c2=O)CCC4)s1 | 43.6 | 36.5
41 | CCc1ccc(-n2nc3cc(C)c(N)cc3n2)cc1 | 64.4 | 51.1
42 | Cc1cc(C(=O)COC(=O)c2n[nH]c3ccccc23)c(C)n1C | 62.2 | 55.9
43 | O=C(Nc1ccc(F)cc1)c1nc(S(=O)(=O)Cc2ccccc2)ncc1Cl | 57 | 94.9
44 | CC(C)N(Cc1ccccc1)C(=O)COC(=O)c1cnc(Cl)c(Cl)c1 | 81.2 | 72
45 | COc1ccc(C=C2OC(=O)C(C(C)=O)=C2O)cc1 | 90.4 | 89
46 | CCOC(=O)CNC(=O)CSc1nnc(NC(=O)c2ccc(C)cc2)s1 | 94.5 | 92.5
47 | CN(C)c1ccc(Sc2ccc3nc(N)nc(N)c3c2)cc1 | 62.9 | 73
48 | c1c2c(cc3sc(N4CCOCC4)nc13)OCCO2 | 66.8 | 75
49 | Cc1ccc(N(NC(=O)C(O)(c2ccccc2)c2ccccc2)C(=O)CCl)cc1 | 98.5 | 97.6
50 | O=C(NCCc1cccc(Cl)c1)c1ccc2c(c1)OCO2 | 47.7 | 39.4

Row | SMILES | activity [1] [%] | activity [2] [%]
51 | CC(C)c1ccc(C(=O)NC2=NCCS2)cc1 | 63.5 | 67.1
52 | CN(CCO)c1cc(Sc2nc3ccccc3s2)c2nonc2c1[N+](=O)[O-] | 18.5 | 91.7
53 | CCN(CC)CCn1c2c(c(SCC(=O)Nc3nc4ccc(C)cc4s3)nc1=O)CCC2 | 28 | 21.6
54 | O=C(Nc1ccccc1)Nc1ccc(C(=O)N2CCCC2)cc1 | 65.6 | 71.5
55 | c1ccc2sc(NN=C3CCCCCC3)nc2c1 | 59.8 | 46.7
56 | COC(=O)c1ccc2nc(NC(=O)C(C)(C)C)sc2c1 | 93.2 | 91.2
57 | O=c1c2[nH]c3ccccc3c2ncn1C1CCCCC1 | 75.2 | 74.8
58 | COc1ccc(/C(N)=N/OC(=O)CC2CCCCC2)cc1OC | 83.4 | 78.2
59 | NC(=O)c1ccccc1NC(=O)/C=C/c1ccccc1 | 67.8 | 70.7
60 | Cc1cc(C)cc(N2C(N)=NC(N)=NC2c2cccc(Cl)c2)c1 (stereo unspecified) | 57.8 | 74.3
61 | Cc1cc(NCCCn2ccnc2)n2ncc(-c3ccc(Cl)cc3)c2n1 | 45.8 | 48.5
62 | COc1ccc2nc(Nc3ccccc3)sc2c1 | 49.2 | 38.6
63 | Cc1ccc2nc(-c3ccc(NC(=O)C4CCCO4)cc3)[nH]c2c1 (stereo unspecified) | 72.2 | 71.9
64 | O=C(Nc1ccc(NC(=O)c2ccccc2F)cn1)c1ccco1 | 66.8 | 58.3
65 | Cc1onc(-c2ccccc2Cl)c1C(=O)O/N=C(\N)c1ccccc1 | 99 | 98.1
66 | Cc1cc2ncc(-c3ncc(C(F)(F)F)cc3Cl)cn2n1 | 45.7 | 41.9
67 | CCOc1ccc(/C=N/NC(=O)c2ccccc2NC(=O)c2ccc(OC)cc2)cc1 | 72.6 | 57.7
68 | COc1ccccc1NC(=O)CSc1ccc(-c2ccc(-n3ccnc3)cc2)nn1 | 47 | 38.6
69 | Cc1nc(NC(=O)c2cc3ccccc3o2)sc1C | 80.8 | 79.8
70 | COc1cc2c(cc1OC)C(c1cc(Br)ccc1F)N(C(=O)CCl)CC2 (stereo unspecified) | 98.6 | 98.7
71 | CC(C)Nc1ccc(-n2nc3ccccc3[n+]2[O-])cc1 | 62.5 | 61
72 | Cc1cccc(-c2noc(-c3ccc4c(c3)OCO4)n2)c1 | 64.6 | 60.1
73 | COn1c(SC2CCCCC2)nc2ccccc2c1=O | 60.3 | 60.1
74 | COC(=O)c1nc(NC(=S)NC(=O)c2cccs2)sc1C | 53.8 | 37.9
75 | Cc1ccc2c(c1)sc(=NC(=O)c1cccs1)n2C | 91.1 | 90.7

Row | SMILES | activity [1] [%] | activity [2] [%]
76 | COc1ccc(Oc2c(Cl)cnn(-c3ccc(Cl)c(Cl)c3)c2=O)cc1 | 98.5 | 99.1
77 | CC1(C)N=C(N)N=C(N)N1c1ccc(OCC(=O)N2CCOCC2)cc1 | 62.7 | 87.2
78 | c1ccc(CNc2nc(NCC3CC3)nc3cc(-c4ccccc4)sc23)cc1 | 15.9 | 16.7
79 | O=C(/C=C/c1cccc(F)c1)N1CCc2ccccc21 | 55.1 | 52.8
80 | COc1cccc2c1C(CO)N1C(C#N)C3CC(C(=O)O)C(C1C2)N3C (stereo unspecified) | 59.9 | 83.8
81 | CCN(CC)c1ccc(C(=O)OCc2cc(=O)oc3cc(O)ccc23)cc1 | 83.8 | 96
82 | O=C(Nc1nc2ccccc2[nH]1)c1ccccc1 | 88 | 84.5
83 | Cc1ccc(NC(=O)c2ccc(CSc3nnnn3C)cc2)cc1 | 44.9 | 37.7
84 | N/C(Cc1ccc(Cl)c(Cl)c1)=N\OC(=O)c1cccs1 | 49.6 | 39.5
85 | NC(Cc1ccc(C(F)(F)F)cc1)c1csc(NC(=O)Nc2ccccc2Oc2ccccc2)n1 (stereo unspecified) | 75.1 | 93.7
86 | O=C(NC1CCCCC1)c1n[nH]c2c1CCCCC2 | 82.1 | 80.8
87 | Cc1cccc(-c2nc3cc(NC(=O)C4CCCO4)ccc3o2)c1 (stereo unspecified) | 66.7 | 64.7
88 | O=C1c2ccc(Cl)cc2S(=O)(=O)c2cccc(C(=O)N3CCN(c4ccc(Cl)cn4)CC3)c21 | 94.8 | 83.5
89 | CCCCCc1c(-c2ccc(OC)c(OC)c2)ncn1CCc1ccccc1OC | 22.7 | 30.2
90 | COc1ccc(-c2cc(=O)c3ccccc3s2)cc1 | 61.2 | 62
91 | C=CCNC(=O)c1cc(-c2ccc3c(c2)OCO3)on1 | 63.3 | 61.1
92 | Cc1ccc(C(=O)Nc2ccc3ncccc3c2)cc1 | 93.4 | 92.9
93 | C=CCN(CC=C)c1cnn(-c2nc3ccccc3[nH]2)c(=O)c1Cl | 69.6 | 59.7
94 | Cc1ccc(-c2nc(N/N=C/c3ccccc3[N+](=O)[O-])c3ccccc3n2)cc1 | 90.3 | 82.4
95 | CCOc1ccc2nc(-c3ccccc3)[nH]c2c1 | 81.2 | 76
96 | O=C(Nc1ccc2c(c1)CCC2)c1ccc(F)cc1 | 49.5 | 44.1
97 | O=C(Oc1ccc2ccccc2c1Cl)N1CCCCCC1 | 20.1 | 12.2
98 | O=C(NC(=S)Nc1nc2ccccc2s1)c1cccs1 | 83.1 | 75.6
